Among the data in the supplement of paper PMC10849652 are log2 fold change values, retold here.

Assay in all cases: log2 fold change, soluble protein after heating vs DMSO (PISA); higher = thermal stabilisation; K562 cells, 10 uM, 30 min; active = over 0.2 and 3.5 SD of the protein, either way, in both replicates (recomputed)
Compound in one assay: C1COCCN1CCN2C3=CC=CC=C3N=C2NC(=O)C4=CC(=CC=C4)[N+](=O)[O-] [IRAK-1-4 Inhibitor I]
The method in brief: (§1)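 K562 cells at 2×10^6 cells/mL were given 10 μM compound for 30 min. Aliquots then went through 3 min of heating across 48°C-58°C, were pooled, and were extracted in PBS with 0.5% NP-40 at 4°C, and the supernatant after 21,000xg for 90 min was quantified by TMTpro 16plex LC-MS/MS with channel sums equalised. Thermal stability relative to control samples, from duplicates, is given as log2 fold change.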

Compound in the next assay: C=CC(=O)N1CCC[C@@H](n2nc(-c3ccc(Oc4ccccc4)cc3)c3c(N)ncnc32)C1 [ibrutinib]
The method in brief: as §1

Compound in assay [1]: CC(=O)c1cnc2ccc(-c3cc(Cl)c(O)c(Cl)c3)nc2c1N[C@H]1CC[C@H](CN(C)C)CC1
An outline of the steps: as §1

Compound in the next assay: CC(C)(C)Cn1c(N)nc2ccc(-c3[nH]c(C(C)(C)C)nc3-c3ccc(F)cc3)nc21 [ralimetinib]
An outline of the steps:
as §1

Compound in assay [2]: CC(C)(O)CC(=O)NCCn1ccc2ncnc(Nc3ccc(Oc4cccc(C(F)(F)F)c4)c(Cl)c3)c21
The method in brief:
as §1

Compound in assay [3]: CC(C)C1=C2N=C(C=C(N2N=C1)NCC3=CC=CC=C3)NCCCCCCN
An outline of the steps:
as §1

Compound in assay [4]: CC(C)C[C@@H](C=O)NC(=O)[C@H](CC(C)C)NC(=O)[C@H](CC(C)C)NC(=O)OCc1ccccc1
The method in brief:
as §1

Compound in a further assay: CC(C)N(C[C@H]1O[C@@H](n2cnc3c(N)ncnc32)[C@H](O)[C@@H]1O)[C@H]1C[C@@H](CCc2nc3cc(C(C)(C)C)ccc3[nH]2)C1 [pinometostat]
The method in brief: as §1

Compound in assay [5]: CC1=C(C(CC(=O)N1)C2=CC=C(C=C2)C(F)(F)F)C(=O)NC3=C(C=C4C(=C3)C=NN4)F
The method in brief: as §1

Compound in assay [6]: CC1=C(C2=C(C=C1)C(=O)C3=CC=CC=C3N2CCCN)C
An outline of the steps: as §1

Compound in assay [7]: CC1=C(C=C(C=C1)NC(=O)C2=CC(=CC=C2)C(C)(C)C#N)NC3=CC4=C(C=C3)N=CN(C4=O)C
The method in brief:
as §1

Compound in assay [8]: CC1=C(C=C(C=C1)NC(=O)C2=CC(=CC=C2)N(C)C)NC(=O)C3=CC=C(C=C3)O
The method in brief:
as §1

Compound in assay [9]: CC1=CC=C(C=C1)SC2=C3C=C(SC3=CN=C2)C(=O)N
The method in brief: as §1

Compound in assay [10]: CC1=NC(=CC=C1)C2=C(N=C(N2)C(C)(C)C)C3=CC4=NC=CN=C4C=C3
An outline of the steps:
as §1

Compound in a further assay: CCCCN(Cc1ccc(C(=O)NO)cc1)C(=O)Nc1ccccc1 [Nexturastat A]
The method in brief:
as §1

Compound in a further assay: CCCS(=O)(=O)Nc1ccc(F)c(C(=O)c2c[nH]c3ncc(-c4ccc(Cl)cc4)cc23)c1F [vemurafenib]
The method in brief:
as §1

Compound in assay [11]: CCCS(=O)(=O)Nc1ccc(F)c(C(=O)c2c[nH]c3ncc(Cl)cc23)c1F
An outline of the steps: as §1

Compound in assay [12]: CCCc1cc(C)[nH]c(=O)c1CNC(=O)c1cc(-c2ccnc(N3CCN(C)CC3)c2)cc2c1cnn2C(C)C
An outline of the steps:
as §1

Compound in a further assay: CCN(CC)Cc1ccc2cc(COC(=O)Nc3ccc(C(=O)NO)cc3)ccc2c1 [givinostat]
The method in brief: as §1

Compound in a further assay: CCN(CCCOc1ccc2c(Nc3cc(CC(=O)Nc4cccc(F)c4)[nH]n3)ncnc2c1)CCOP(=O)(O)O [barasertib]
The method in brief:
as §1

About 7,900 targets were measured; listed, in parts, are those with a hit and a random draw of the rest. About 0.6% of all pairs of compound and target were hits. Unmarked numbers belong to inactive results.

Sequence of UniProt Q96HV5 (Q96HV5 whole entry, looked up): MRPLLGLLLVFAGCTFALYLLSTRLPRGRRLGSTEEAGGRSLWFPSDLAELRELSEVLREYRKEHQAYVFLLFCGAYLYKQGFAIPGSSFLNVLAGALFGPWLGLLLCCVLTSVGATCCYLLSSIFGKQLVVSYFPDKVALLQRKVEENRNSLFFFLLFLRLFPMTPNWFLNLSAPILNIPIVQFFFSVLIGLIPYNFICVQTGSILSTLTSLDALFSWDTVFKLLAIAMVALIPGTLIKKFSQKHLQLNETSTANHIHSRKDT
Sequence of UniProt Q96K49 (Q96K49 whole entry, looked up): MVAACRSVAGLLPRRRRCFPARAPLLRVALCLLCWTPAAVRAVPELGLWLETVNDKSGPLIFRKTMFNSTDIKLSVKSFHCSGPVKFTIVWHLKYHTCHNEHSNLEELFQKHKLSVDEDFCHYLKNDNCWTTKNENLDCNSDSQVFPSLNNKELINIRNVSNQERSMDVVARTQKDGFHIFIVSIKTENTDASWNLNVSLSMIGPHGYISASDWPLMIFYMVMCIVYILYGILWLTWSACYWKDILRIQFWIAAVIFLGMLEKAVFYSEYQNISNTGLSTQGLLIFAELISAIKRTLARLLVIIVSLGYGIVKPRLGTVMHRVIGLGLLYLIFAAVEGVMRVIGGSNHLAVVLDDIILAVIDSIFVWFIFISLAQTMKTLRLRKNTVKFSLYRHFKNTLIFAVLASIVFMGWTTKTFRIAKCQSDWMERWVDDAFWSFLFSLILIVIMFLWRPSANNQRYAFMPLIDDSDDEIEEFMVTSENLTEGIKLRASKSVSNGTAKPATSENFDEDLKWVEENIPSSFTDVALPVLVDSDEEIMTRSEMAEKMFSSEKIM
Sequence of UniProt P12270 (P12270 whole entry, looked up): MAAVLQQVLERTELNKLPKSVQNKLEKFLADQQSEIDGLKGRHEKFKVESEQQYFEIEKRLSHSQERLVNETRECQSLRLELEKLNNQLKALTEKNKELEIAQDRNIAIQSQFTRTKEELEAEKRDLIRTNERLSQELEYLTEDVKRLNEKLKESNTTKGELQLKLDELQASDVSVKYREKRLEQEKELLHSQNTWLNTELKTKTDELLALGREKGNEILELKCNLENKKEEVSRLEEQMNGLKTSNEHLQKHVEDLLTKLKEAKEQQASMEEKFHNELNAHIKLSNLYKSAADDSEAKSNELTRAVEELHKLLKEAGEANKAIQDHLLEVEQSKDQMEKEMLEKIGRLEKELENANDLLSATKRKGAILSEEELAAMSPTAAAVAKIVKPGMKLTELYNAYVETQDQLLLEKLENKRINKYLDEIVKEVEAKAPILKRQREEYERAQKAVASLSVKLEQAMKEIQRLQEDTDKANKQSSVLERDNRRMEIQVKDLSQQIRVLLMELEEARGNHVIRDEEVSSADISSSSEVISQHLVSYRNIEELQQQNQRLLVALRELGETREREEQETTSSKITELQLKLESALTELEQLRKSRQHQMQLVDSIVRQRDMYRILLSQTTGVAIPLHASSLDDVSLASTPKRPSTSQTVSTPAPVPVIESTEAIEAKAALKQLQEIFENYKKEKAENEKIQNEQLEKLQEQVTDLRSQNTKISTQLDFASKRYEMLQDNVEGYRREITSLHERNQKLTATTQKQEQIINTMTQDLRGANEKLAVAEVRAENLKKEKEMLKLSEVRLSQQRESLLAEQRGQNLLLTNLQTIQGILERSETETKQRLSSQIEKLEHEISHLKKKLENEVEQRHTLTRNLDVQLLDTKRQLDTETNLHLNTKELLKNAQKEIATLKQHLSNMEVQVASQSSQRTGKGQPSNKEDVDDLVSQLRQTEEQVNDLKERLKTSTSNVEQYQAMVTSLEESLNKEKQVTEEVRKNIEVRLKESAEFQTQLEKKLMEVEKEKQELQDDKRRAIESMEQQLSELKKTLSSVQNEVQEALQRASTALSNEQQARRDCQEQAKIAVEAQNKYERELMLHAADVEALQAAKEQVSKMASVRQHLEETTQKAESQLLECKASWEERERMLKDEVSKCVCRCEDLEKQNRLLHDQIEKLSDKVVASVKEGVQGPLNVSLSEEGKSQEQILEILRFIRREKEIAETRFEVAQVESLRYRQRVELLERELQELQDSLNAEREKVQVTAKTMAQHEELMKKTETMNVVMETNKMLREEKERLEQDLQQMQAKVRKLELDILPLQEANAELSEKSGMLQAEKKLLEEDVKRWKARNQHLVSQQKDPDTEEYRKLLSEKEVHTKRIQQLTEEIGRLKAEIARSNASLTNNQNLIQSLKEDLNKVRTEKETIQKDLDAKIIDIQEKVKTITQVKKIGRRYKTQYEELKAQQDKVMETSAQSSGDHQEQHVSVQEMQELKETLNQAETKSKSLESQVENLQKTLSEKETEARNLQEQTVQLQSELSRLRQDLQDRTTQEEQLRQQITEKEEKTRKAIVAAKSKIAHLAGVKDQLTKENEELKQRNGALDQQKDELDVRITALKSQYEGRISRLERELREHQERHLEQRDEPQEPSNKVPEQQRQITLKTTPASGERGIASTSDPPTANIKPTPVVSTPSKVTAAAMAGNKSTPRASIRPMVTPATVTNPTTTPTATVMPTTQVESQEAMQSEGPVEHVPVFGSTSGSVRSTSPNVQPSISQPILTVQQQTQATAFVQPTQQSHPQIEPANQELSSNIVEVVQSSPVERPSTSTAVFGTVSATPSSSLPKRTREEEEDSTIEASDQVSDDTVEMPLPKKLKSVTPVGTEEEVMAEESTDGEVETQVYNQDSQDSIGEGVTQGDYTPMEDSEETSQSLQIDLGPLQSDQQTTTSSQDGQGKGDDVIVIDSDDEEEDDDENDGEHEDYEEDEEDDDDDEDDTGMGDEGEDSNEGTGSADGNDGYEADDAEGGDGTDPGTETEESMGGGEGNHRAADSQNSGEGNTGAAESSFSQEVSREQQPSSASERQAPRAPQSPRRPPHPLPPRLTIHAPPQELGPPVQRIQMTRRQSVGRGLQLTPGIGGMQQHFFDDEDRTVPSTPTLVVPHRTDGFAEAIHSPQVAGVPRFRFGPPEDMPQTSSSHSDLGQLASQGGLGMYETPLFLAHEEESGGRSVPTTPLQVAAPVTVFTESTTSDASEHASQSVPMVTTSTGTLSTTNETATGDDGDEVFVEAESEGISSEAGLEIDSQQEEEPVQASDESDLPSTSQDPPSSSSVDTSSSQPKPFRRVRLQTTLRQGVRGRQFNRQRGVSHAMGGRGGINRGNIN
Sequence of UniProt Q8N3P4 (Q8N3P4 whole entry, looked up): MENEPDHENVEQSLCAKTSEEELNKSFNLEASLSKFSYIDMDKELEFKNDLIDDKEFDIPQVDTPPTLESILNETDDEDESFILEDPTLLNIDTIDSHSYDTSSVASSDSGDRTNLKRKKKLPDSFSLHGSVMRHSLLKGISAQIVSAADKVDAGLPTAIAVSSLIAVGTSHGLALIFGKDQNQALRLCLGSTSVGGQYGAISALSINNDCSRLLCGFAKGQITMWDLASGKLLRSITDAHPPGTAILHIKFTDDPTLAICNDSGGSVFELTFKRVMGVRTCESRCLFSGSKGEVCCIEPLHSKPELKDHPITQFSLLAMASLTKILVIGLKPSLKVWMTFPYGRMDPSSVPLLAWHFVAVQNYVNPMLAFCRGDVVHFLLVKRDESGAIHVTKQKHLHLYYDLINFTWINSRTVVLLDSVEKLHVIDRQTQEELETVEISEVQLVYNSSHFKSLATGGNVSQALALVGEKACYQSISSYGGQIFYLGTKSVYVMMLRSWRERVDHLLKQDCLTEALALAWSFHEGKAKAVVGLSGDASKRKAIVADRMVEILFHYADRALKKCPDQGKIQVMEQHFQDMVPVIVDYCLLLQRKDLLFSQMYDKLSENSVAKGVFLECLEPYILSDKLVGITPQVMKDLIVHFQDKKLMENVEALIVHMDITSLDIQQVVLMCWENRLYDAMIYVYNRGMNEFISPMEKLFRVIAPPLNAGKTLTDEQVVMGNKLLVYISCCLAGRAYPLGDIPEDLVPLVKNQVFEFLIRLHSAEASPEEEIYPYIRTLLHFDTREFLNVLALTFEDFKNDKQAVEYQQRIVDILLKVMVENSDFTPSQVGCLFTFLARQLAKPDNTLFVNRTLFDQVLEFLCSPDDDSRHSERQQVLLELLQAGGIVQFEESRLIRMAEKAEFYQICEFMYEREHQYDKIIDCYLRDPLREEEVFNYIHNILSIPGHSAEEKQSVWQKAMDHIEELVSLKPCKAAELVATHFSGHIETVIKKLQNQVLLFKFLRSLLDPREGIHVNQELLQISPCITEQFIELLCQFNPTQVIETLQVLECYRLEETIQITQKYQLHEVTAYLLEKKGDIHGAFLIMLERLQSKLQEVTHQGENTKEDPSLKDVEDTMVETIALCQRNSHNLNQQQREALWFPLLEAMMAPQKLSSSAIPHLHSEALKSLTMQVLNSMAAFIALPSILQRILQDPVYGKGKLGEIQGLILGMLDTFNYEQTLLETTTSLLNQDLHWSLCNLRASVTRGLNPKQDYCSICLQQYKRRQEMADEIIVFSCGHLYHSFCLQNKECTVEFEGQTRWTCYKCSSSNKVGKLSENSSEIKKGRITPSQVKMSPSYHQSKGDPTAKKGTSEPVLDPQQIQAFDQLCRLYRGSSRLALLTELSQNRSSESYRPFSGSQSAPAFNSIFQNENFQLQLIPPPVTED
Sequence of UniProt O43617 (O43617 whole entry, looked up): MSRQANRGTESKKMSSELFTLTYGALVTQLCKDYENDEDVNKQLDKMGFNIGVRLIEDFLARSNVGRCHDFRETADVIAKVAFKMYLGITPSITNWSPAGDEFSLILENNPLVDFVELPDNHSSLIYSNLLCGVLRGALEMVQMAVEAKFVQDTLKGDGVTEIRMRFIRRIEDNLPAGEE

Turning to VPS8 (UniProt Q8N3P4), the log2 fold change with IRAK-1-4 Inhibitor I is -0.085; with ibrutinib, -0.117; in [1] it was -0.004; with ralimetinib it was 0.088; in assay [2], -0.079; in [3], -0.254. Moreover, the log2 fold change in assay [4] is 0.052; with pinometostat, 0.039; in assay [5], 0.026; in [6] it was 0.015; in assay [7] it was -0.011; in [8], -0.003. For the same target, the log2 fold change in assay [9] was -0.034; in [10], 0.058; with Nexturastat A, 0.032; with vemurafenib, 0.048; in assay [11] it was 0.126; in assay [12], -0.04. Also, the log2 fold change in the assay with givinostat is 0.014; with barasertib, 0.028.
For TOM1L1 (UniProt O75674), the log2 fold change with IRAK-1-4 Inhibitor I was 0.006; with ibrutinib, -0.001; in assay [1], -0.014; with ralimetinib it was -0.047; in assay [2], -0.013; in [3] it was 0.019. Further, the log2 fold change in assay [4] was 0.028; with pinometostat it was -0.023; in assay [5] it was 0.006; in assay [6], -0.019; in assay [7], -0.101; in assay [8], 0.005. The log2 fold change in assay [9] is 0.057; in assay [10], 0.019; with Nexturastat A, -0.038; in the assay with vemurafenib, 0.102; in assay [11], 0.015; in [12], -0.07. In addition, the log2 fold change with givinostat was 0.024; with barasertib it was 0.03.
Turning to TRAPPC3 (UniProt O43617), the log2 fold change with IRAK-1-4 Inhibitor I was 0.03; in the assay with ibrutinib it was -0.032; in [1] it was -0.056; with ralimetinib, -0.083; in assay [2] it was -0.033; in [3], -0.105. In addition, the log2 fold change in assay [4] was 0.001; in the assay with pinometostat it was -0.029; in [5], 0.031; in assay [6], 0.008; in assay [7], 0; in [8], 0.023. Further, the log2 fold change in assay [9] is 0.061; in assay [10] it was 0.042; in the assay with Nexturastat A it was -0.218 (active); with vemurafenib it was 0.023; in assay [11] it was 0.01; in [12], -0.006. For the same target, the log2 fold change with givinostat was -0.051; with barasertib, 0.025.
In the case of TPR (UniProt P12270), the log2 fold change was 0.03 with IRAK-1-4 Inhibitor I; -0.048 in the assay with ibrutinib; 0.247 in assay [1]; 0.058 in the assay with ralimetinib; 0.121 in assay [2]; 0.091 in [3]. Moreover, the log2 fold change in [4] is 0.024; in the assay with pinometostat, -0.001; in assay [5], -0.045; in [6] it was -0.122; in assay [7] it was -0.001; in assay [8] it was 0.023. The log2 fold change is -0.069 in [9]; -0.047 in [10]; -0.048 with Nexturastat A; 0.031 with vemurafenib; 0.012 in [11]; 0.003 in assay [12]. Moreover, the log2 fold change was -0.08 with givinostat and 0 with barasertib.
For the target TMEM87B (UniProt Q96K49), the log2 fold change with IRAK-1-4 Inhibitor I is 0.139; with ibrutinib, -0.084; in [1], -0.046; in the assay with ralimetinib it was -0.086; in [2] it was -0.204; in assay [3], -0.39 (active). Besides, the log2 fold change in assay [4] is -0.007; with pinometostat, 0.065; in assay [5] it was 0.057; in assay [6], 0.029; in [7] it was -0.018; in assay [8] it was -0.013. The log2 fold change in assay [9] was 0.112; in assay [10], -0.008; with Nexturastat A, -0.059; with vemurafenib, -0.048; in assay [11], -0.028; in assay [12], 0.008. For the same target, the log2 fold change with givinostat was -0.063; in the assay with barasertib it was 0.048.
For the target TMEM41A (UniProt Q96HV5), the log2 fold change with IRAK-1-4 Inhibitor I was -0.022; in the assay with ibrutinib, -0.007; in assay [1], -0.04; in the assay with ralimetinib, 0.033; in assay [2], 0.022; in assay [3], 0.043. In addition, the log2 fold change in assay [4] was -0.079; with pinometostat, -0.06; in [5], 0.035; in assay [6], 0.151; in assay [7], 0.039; in assay [8], 0.093. For the same target, the log2 fold change is 0.002 in [9]; 0.014 in assay [10]; -0.138 in the assay with Nexturastat A; -0.163 in the assay with vemurafenib; -0.101 in assay [11]; -0.021 in [12]. Also, the log2 fold change was -0.043 with givinostat and 0.001 in the assay with barasertib.
